Inconclusive results are not listed. The source made the active and inactive calls. Unless noted, the call rests on the fitted dose curve; in most records, active means well fitted curve in the direction sought with a large enough effect; inconclusive means small, poorly fitted or top-dose-only effect, or another doubt; inactive means no such curve, though single readings can be large; an effect the other way counts as inactive or inconclusive.

Assay [1] can be described thus: qHTS for Inhibitors of Plasmodium falciparum (DD2) proliferation (AID 504314). Further: potency means the concentration at half of the fitted maximal effect. In outline:
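Erythrocytes infected with P. falciparum (0.3% parasitemia, 2.5% hematocrit final) were incubated with compounds for 72 h at 37C, 5% CO2. Parasite DNA was detected by SYBR Green I fluorescence after saponin/Triton lysis, normalized to artemisinin (0.29 uM) and DMSO controls.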
(In qHTS, concentration-response curves come from the screen itself.)

Assay [2] is described as follows: qHTS for Inhibitors of Plasmodium falciparum (HB3) proliferation (AID 504318). Further: nearly all actives have a fitted effect of over 60% in size. Further: potency means the concentration at half of the fitted maximal effect. Summed up: (§1)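 Erythrocytes infected with P. falciparum line (0.3% parasitemia, 2.5% hematocrit final) incubated with compounds 72 h at 37 °C, 5% CO2; SYBR Green lysis buffer added, fluorescence read next day. Normalized to 0.29 uM artemisinin and DMSO.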
Assay [3] is described as follows: qHTS for Inhibitors of Plasmodium falciparum (CP250) proliferation (AID 504320). Further: potency means the concentration at half of the fitted maximal effect. Summed up: as §1
Assay [4] can be described thus: qHTS for Inhibitors of Plasmodium falciparum (7G8) proliferation (AID 504316). Further: nearly all actives have a fitted effect of over 65% in size. Further: potency means the concentration at half of the fitted maximal effect. In outline:
as §1

Assay [5] is described as follows: qHTS for Inhibitors of Plasmodium falciparum (GB4) proliferation (AID 504315). Further: nearly all actives have a fitted effect of over 50% in size. Further: potency means the concentration at half of the fitted maximal effect. In outline: as §1
Assay [6] concerns the target Mitogen-activated protein kinase 10 (Mus musculus) (UniProt Q61831). Put plainly: JNK3 AlphaScreen Assay (AID 530; active means well fitted curve in either direction with a large enough effect, not every such curve was filed as active;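 further: kinase came from lysate of stimulated human HepG2 cells; signal reports phosphorylation of biotinylated GST-cJun 1-79 at Ser73 with 10 µM ATP; series mostly up to about 57 µM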). In outline: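 Compound titrations were preincubated 15 minutes at room temperature with substrate, antibody and pre-activated JNK3-containing HepG2 lysate. Reactions were started with 10 uM ATP and stopped with EDTA-containing bead buffer for AlphaScreen detection.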
(In general: Bead proximity is the source of the signal in Alpha formats.)

The target of assay [7] is 3',5'-cyclic-AMP phosphodiesterase 4B (Homo sapiens) (UniProt Q07343). Description: qHTS Assay for Inhibitors of PDE-IV (AID 607; active means well fitted activation curve with a large enough effect in the main read-out, with a control signal flat, not every such curve was filed as active). In outline:
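ACTOne HEK293 cells carry a modified cAMP-gated CNG channel and express endogenous PDE4; plated 1000 cells/well, compounds up to 22.9 uM final. Membrane-potential dye fluorescence (ex 535/em 590) was read; parental cells received 10 uM forskolin + 100 uM RO 20-1724.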

For assay [8], the target named is Cytochrome P450 2C9 (Homo sapiens) (UniProt P11712). Description: qHTS Assay for Inhibitors and Substrates of Cytochrome P450 2C9 (AID 883). Further: potency means the concentration at half of the fitted maximal effect; nearly all actives have a fitted effect of over 60% in size. Summed up:
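Inhibition of CYP2C9 is scored as loss of luminescence, with 57uM sulphaphenazole defining 100% inhibition. Substrate Luciferin-H is used at 100uM, equal to its KM; enzyme at 10nM in 25mM KPO4, 60 min at 37C with NADPH regeneration.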

For assay [9], the target named is Cytochrome P450 3A4 (Homo sapiens) (UniProt P08684). Description: qHTS Assay for Inhibitors and Substrates of Cytochrome P450 3A4 (AID 884). Further: potency means the concentration at half of the fitted maximal effect; nearly all actives have a fitted effect of over 50% in size. Summed up:
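20 nM human CYP3A4 with 25 uM Luciferin-PPXE (at KM) in 200 mM KPO4, preincubated 10 min with compound; NADPH regeneration started a 60 min RT reaction. Luciferin detected by luminescence, normalized to 57 uM ketoconazole as full inhibition.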

For assay [10] the target is unchanged. Put plainly: qHTS Assay for Activators of Cytochrome P450 3A4 (AID 885). Further: nearly all actives have a fitted effect of over 65% in size. In outline:
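20nM CYP3A4 + 25uM Luciferin-PPXE (=KM), 200mM KPO4; cpd 10 min RT; NADPH regen, 60 min RT; stop w/ detection buffer, 20 min; luminescence. Normalized to 57 uM ketoconazole.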

Assay [11] concerns the target Cytochrome P450 2C19 (Homo sapiens) (UniProt P33261). Put plainly: qHTS Assay for Inhibitors and Substrates of Cytochrome P450 2C19 (AID 899). Further: potency means the concentration at half of the fitted maximal effect; nearly all actives have a fitted effect of over 60% in size. In outline: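 5nM enzyme + 10uM Luciferin-H EGE (=KM), 50mM KPO4; cpd pin-transferred, 10 min 37C; NADPH regen, 60 min 37C; stopped w/ luciferin detection reagent, 20 min; luminescence. Normalized to 57uM ketoconazole (AC100).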

Sequence of Cytochrome P450 2C9 (Homo sapiens) (P11712 whole entry, looked up): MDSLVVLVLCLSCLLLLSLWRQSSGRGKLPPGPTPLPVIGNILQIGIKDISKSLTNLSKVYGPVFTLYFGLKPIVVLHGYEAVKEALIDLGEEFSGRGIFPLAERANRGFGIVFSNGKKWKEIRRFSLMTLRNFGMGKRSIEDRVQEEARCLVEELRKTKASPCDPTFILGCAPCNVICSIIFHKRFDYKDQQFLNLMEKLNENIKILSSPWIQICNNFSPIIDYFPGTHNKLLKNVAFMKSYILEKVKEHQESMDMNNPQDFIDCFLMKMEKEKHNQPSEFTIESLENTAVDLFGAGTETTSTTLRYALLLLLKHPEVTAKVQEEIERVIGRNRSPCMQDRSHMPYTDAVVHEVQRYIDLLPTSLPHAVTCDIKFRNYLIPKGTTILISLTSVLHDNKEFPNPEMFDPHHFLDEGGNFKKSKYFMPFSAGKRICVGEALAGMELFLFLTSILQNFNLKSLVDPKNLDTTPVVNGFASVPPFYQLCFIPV
Sequence of 3',5'-cyclic-AMP phosphodiesterase 4B (Homo sapiens) (Q07343 whole entry, looked up): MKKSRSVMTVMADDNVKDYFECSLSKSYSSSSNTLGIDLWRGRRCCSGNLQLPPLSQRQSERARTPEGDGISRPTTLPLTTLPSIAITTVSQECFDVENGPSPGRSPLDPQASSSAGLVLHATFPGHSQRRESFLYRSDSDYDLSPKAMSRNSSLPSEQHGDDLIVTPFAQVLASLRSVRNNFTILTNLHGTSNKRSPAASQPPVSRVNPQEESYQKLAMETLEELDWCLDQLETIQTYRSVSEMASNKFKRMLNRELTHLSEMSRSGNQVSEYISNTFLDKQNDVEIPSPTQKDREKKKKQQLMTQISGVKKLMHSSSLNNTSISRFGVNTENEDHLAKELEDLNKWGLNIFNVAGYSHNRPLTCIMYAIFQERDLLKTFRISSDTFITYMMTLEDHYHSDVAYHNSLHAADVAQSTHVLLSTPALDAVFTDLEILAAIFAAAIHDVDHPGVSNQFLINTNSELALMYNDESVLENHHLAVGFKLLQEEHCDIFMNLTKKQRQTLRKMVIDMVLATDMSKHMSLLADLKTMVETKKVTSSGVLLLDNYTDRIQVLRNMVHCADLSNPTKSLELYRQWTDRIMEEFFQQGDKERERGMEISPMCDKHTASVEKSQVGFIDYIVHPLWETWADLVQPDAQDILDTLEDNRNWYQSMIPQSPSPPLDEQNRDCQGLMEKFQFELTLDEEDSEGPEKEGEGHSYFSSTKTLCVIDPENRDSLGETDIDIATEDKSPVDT
Sequence of Cytochrome P450 3A4 (Homo sapiens) (P08684 whole entry, looked up): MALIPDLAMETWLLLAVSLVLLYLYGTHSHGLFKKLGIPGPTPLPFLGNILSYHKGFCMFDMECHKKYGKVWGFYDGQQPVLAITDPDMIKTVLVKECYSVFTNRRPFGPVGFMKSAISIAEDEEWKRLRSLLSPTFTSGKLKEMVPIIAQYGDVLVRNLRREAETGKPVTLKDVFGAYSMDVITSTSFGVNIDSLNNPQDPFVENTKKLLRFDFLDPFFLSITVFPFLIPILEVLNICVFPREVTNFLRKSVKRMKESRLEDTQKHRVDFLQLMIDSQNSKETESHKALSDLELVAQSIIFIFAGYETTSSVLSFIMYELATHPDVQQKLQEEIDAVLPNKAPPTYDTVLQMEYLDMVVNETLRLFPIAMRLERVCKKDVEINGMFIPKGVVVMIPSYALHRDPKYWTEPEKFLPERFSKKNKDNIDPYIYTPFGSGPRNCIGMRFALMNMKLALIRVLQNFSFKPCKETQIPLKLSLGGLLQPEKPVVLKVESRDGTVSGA
Sequence of Cytochrome P450 2C19 (Homo sapiens) (P33261 whole entry, looked up): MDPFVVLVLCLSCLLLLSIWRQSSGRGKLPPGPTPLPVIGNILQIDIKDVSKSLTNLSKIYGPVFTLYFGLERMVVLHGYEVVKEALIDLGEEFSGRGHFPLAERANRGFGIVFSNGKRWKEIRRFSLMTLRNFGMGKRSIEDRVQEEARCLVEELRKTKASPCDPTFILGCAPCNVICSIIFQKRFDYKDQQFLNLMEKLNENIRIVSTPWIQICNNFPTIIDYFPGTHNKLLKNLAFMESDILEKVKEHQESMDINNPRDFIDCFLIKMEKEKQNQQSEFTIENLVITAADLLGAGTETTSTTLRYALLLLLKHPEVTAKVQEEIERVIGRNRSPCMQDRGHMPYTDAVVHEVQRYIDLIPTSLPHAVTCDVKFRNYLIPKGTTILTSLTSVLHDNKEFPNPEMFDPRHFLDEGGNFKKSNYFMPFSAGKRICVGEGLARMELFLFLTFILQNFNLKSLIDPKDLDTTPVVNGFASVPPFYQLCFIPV

For `CCOC(=O)CN1C(=O)N[C@@H](CCc2ccccc2)C(C(C)=O)=C1C`, the Potency entry in assay [1], in assay [2] and in assay [3] was “inactive” throughout.
With `COC(=O)C1=C(C(=O)OC)[C@@H]2N(C)c3ccccc3[C@@]23C[C@@H](C(=O)OC)N=C3N1`, the Potency result in assay [1], in [4], in assay [2] and in assay [3] was “inactive” each time.
For `COC(=O)N1C2=C(c3ccccc3[C@@H]1CC(=O)Nc1ccc3cc4ccccc4cc3c1)[C@@H]1C(=O)N(c3ccccc3)C(=O)[C@@H]1[C@H](C)C2`, the Potency in assay [5] is 1510 nM (active); in [4], 1900 nM (active); in assay [2], 1690 nM (active).
As to `CCN1C(=O)N[C@@H](c2cccc(C(F)(F)F)c2)C(C(C)=O)=C1C`, the Potency entry in assay [1], in assay [2] and in assay [3] was “inactive” throughout.
Turning to `COCCN1C(=O)N[C@@H](c2cccc(C(F)(F)F)c2)[C@@H](C(=O)OC)[C@H]1C`, the Potency result in assay [1], in assay [4], in assay [2] and in [3] was “inactive” each time.
In the case of `CCCCc1nc2c(c3c1C[C@H](C)OC3)CN(C(=O)NCc1ccco1)CC2`, the Potency entry in [5], in [2] and in [3] was “inactive” in each case.
`COC(=O)CCC(=O)OC1(C)C(=O)C2=CN(C3CC3)C(c3ccc(OC)cc3)=CC2=C(Br)C1=O` (stereo unspecified): the Potency entry in assay [5], in assay [4], in assay [2] and in assay [3] was “inactive” throughout.
Consider `CCCCc1nc2c(c3c1C[C@H](C)OC3)CN(S(=O)(=O)c1ccc(C#N)cc1)CC2`, for which the Potency result in [5], in assay [2] and in assay [3] was “inactive” each time.
On to `COC(=O)C1=C(C(=O)OC)[C@@H]2N(C)c3ccc(OC)cc3[C@@]23C[C@@H](C(=O)OC)N(C(=O)c2ccc(Br)cc2)C3=N1`, for which the Potency result in assay [5], in assay [4], in assay [2] and in [3] was “inactive” each time.
Regarding `CCC(=O)OC1(C)C(=O)C=C2C=C(CCCCNC(=O)OC(C)(C)C)OC=C2C1=O` (stereo unspecified), the Potency result in assay [5], in assay [4], in assay [2] and in assay [3] was “inactive” throughout.
With `CC(=O)c1ccc([C@@H]2C=C[C@H](O)[C@@H](CO)O2)cc1`, the Potency entry in assay [1], in [4], in [2] and in assay [3] was “inactive” in each case.
As to `CCN1C(=O)N[C@@H](c2ccco2)C(C(C)=O)=C1C`, the Potency entry in assay [5], in assay [4], in assay [2] and in assay [3] was “inactive” throughout.
Take `COC/C=C/C1=CC2=CC(=O)C(C)(OC(=O)c3cnc4ccccc4n3)C(=O)C2=CN1CCN1CCOCC1` (stereo unspecified): the Potency result in [5], in assay [4], in assay [2] and in assay [3] was “inactive” each time.
With `CCN1C(=O)N[C@@H](CCc2ccccc2)C(C(=O)OC)=C1C`, the Potency result in assay [5], in assay [2] and in assay [3] was “inactive” each time.
With `COC(=O)C1=C(C(=O)OC)[C@@H]2N(C)c3ccccc3[C@@]23C[C@@H](C(=O)OC)N(C(C)=O)C3=N1`, the Potency entry in assay [5], in [4], in [2] and in assay [3] was “inactive” throughout.
Consider `COCCN1C(=O)N[C@@H](c2cccs2)C(C(C)=O)=C1C`, for which the Potency entry in assay [5], in assay [4], in assay [2] and in assay [3] was “inactive” in each case.
Consider `COC(=O)CCC(=O)OC1(C)C(=O)C2=CN(CCc3ccccn3)C(c3ccc(OC)cc3)=CC2=C(Br)C1=O` (stereo unspecified), for which the Potency result in assay [5], in assay [4] and in assay [2] was “inactive” each time.
Regarding `COC(=O)C1=C(C(=O)OC)[C@@H]2N(C)c3ccccc3[C@@]23C[C@@H](CO)N(C(=O)C2CCC2)C3=N1`, the Potency entry in assay [5], in assay [4], in assay [2] and in assay [3] was “inactive” each time.
For `CCN1C(=O)N[C@@H](c2ccc(Br)cc2)C(C(C)=O)=C1C`, the Potency result in assay [1], in assay [2] and in [3] was “inactive” each time.
Regarding `CC1(C)O[C@@H](C(O)(c2cc(F)c(F)c(F)c2)c2cc(F)c(F)c(F)c2)[C@H](C(O)(c2cc(F)c(F)c(F)c2)c2cc(F)c(F)c(F)c2)O1`, the Potency in assay [1] is 671 nM (active); in assay [4], 379 nM (active); in assay [2], 536 nM (active); in assay [3], 849 nM (active).
Regarding `COCCN1C(=O)N[C@@H](c2ccccc2)[C@@H](C(=O)OC)[C@H]1C`, the Potency result in assay [5], in assay [4], in assay [2] and in assay [3] was “inactive” in each case.
Take `COC(=O)[C@@]1(Cc2ccc(OC)cc2)[C@H]2c3cc(C(=O)N4CCCC4)n(CCSCCO)c3C[C@H]2CN1C(=O)c1ccccc1`: the Potency result in [6] and in [7] was “inactive” in each case.
`O=C(NCc1ccccc1)[C@@H]1C[C@H]1[C@@H](NP(=O)(c1ccccc1)c1ccccc1)c1ccccc1`: the Potency result in [6] was “inactive”.
In the case of `C[C@@H](C(=O)Nc1ccc2ccccc2c1)[C@H]1C[C@]1(C)[C@H](NC(=O)c1cnccn1)c1ccccc1`, the Potency result in assay [6], in assay [7] and in assay [10] was “inactive” in each case. Also, the Potency is 5010 nM (active) in assay [8] and 631 nM (active) in assay [9].
Regarding `CC1(OC(=O)CCc2ccccc2)C(=O)C=C2C=C(c3ccc(C#N)cc3)N(CCN3CCOCC3)C=C2C1=O` (stereo unspecified), the Potency result in assay [4], in assay [2] and in assay [3] was “inactive” in each case.
Turning to `COC(=O)[C@@]1(Cc2ccc(F)cc2)[C@H]2c3cc(C(=O)N4CCCC4)n(CCc4ccc(O)c(O)c4)c3C[C@H]2CN1C(=O)c1ccccc1`, the Potency entry in assay [6] and in [10] was “inactive” throughout. For the same compound, the Potency in [8] was 3160 nM (active); in [9], 2510 nM (active).
As for `COC(=O)[C@@]1(Cc2ccccc2)[C@H]2c3cc(C(=O)N4CCCC4)n(CC4CC4)c3C[C@H]2CN1C(=O)c1ccccc1`, the Potency in [9] and in assay [11] was 3160 nM (active) each time. Further, the Potency result in assay [10] is “inactive”.
As to `O=C(Cc1ccccc1I)Nc1ccccc1`, the Potency result in [6] and in assay [7] was “inactive” in each case. Further, the Potency in assay [11] is 6310 nM (active).
With `CC1=C(C(=O)OCc2ccccc2)C(c2ccc(Cl)cc2)NC(=O)N1CCCCCC(=O)O` (stereo unspecified), the Potency entry in [6], in assay [7] and in assay [10] was “inactive” in each case.
As for `COC(=O)[C@@]1(Cc2ccccc2)[C@H]2c3cc(C(=O)N4CCCC4)n(Cc4ccc(S(C)(=O)=O)cc4)c3C[C@H]2CN1C(=O)c1ccccc1`, the Potency result in assay [6] and in assay [10] was “inactive” in each case. Also, in [9], the Potency is 3160 nM (active).
Consider `COC(=O)[C@@]1(Cc2ccc(F)cc2)[C@H]2c3cc(C(=O)N(C)C)n(Cc4ccc(C(F)(F)F)nc4)c3C[C@H]2CN1C(=O)c1ccccc1`, for which the Potency result in [6], in assay [7] and in assay [10] was “inactive” throughout. In addition, in [9], the Potency was 1260 nM (active).
With `Nc1ccccc1C#Cc1ccccc1`, the Potency result in assay [6], in [7] and in [10] was “inactive” in each case. For the same compound, the Potency in assay [8] was 7940 nM (active).

The record behind these values is PubChem BioAssay (NCATS).
